Results on 28 molecules are retold here after PubChem BioAssay (NCATS).

Inconclusive results are not listed. Unmarked numbers belong to inactive results. Calls of active or inactive are those of the source. The call rests on the fitted dose curve; in most records, active means well fitted inhibition curve with a large enough effect; inconclusive means small, poorly fitted or top-dose-only effect; inactive means flat fitted curve, though single readings scatter.

The nature of test [1]: Drug repurposing screens with cells derived from glioblastoma tumor samples (AID 1345199). Further: nearly all actives have a fitted effect of over 40% in size. The following applies: GBM patient neurospheres viability, ATP luminescence, 48 h. The method, boiled down: (§1)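 Primary testing used CD133+ neurospheres from four GBM patients, seven concentrations, 48 h exposure and ATP-based viability; confirmation added three slower-growing patient lines.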

In test [2] the test system is astro (control astrocytes). The description is as above. The following applies: viability, ATP luminescence, 48 h; series mostly up to 45.9 µM. The gist of the method:
as §1

Where [3] appears, read: at 45.9 µM (top of the series), tumour line B.
The mark [4] stands for this setting: at 45.9 µM (top of the series), tumour line D.
Where [5] appears, read: at 46.1 µM (top of the series), tumour line C.
The mark [6] stands for this setting: at 20 µM (top of the series), tumour line C.
The mark [7] stands for this setting: at 46 µM (top of the series), tumour line A.
[8] abbreviates: at 21.2 µM (top of the series), tumour line B.
On the % scale 0 is the no-effect control and ±100 the full control effect; potency means the concentration at half of the fitted maximal effect.

Regarding `CCCCCCCCCCCCCCCCCCCCCC(=O)Nc1ccn([C@@H]2O[C@H](CO)[C@@H](O)[C@@H]2O)c(=O)n1`, the activity, negative = cell killing is -14.5% in test [1] (setting [3]), -7.79% in test [1] (setting [4]) and -16.8% in test [1] (setting [5]). Also, the Potency entry in test [2] is “inactive”.
`Cc1ncc(COP(=O)(O)O)c(CN)c1O`: the results for the activity, negative = cell killing in test [1] (setting [3]), in test [1] (setting [4]) and in test [1] (setting [5]) were -10.4%, -17.3% and -23.4%, respectively. Also, in test [2], the Potency entry is “inactive”.
Turning to `CC(C)(C)NC[C@H](O)COc1ccccc1C1CCCC1`, the activity, negative = cell killing in test [1] (setting [6]) is 19%. The results for the Potency in test [1] (tumour line A) and in test [1] (tumour line D) were 4.47 µM (active) and 12.6 µM (active), respectively. Also, in test [2], the Potency entry is “inactive”.
In the case of `O=P(O)(O)OP(=O)(O)O`, the figures for the activity, negative = cell killing in test [1] (setting [3]), in test [1] (setting [4]) and in test [1] (setting [5]) were -12.9%, -11% and -5.23%, respectively. Also, the Potency entry in test [2] was “inactive”.
As for `N#Cc1ccc2c(c1)N(CCCN1CCC(O)CC1)c1ccccc1S2`, the activity, negative = cell killing is -29.3% in test [1] (setting [3]) and 15.3% in test [1] (setting [5]). Also, in test [1] (tumour line A), the Potency was 5.01 µM (active). The Potency entry in test [2] is “inactive”.
Regarding `O=C[C@H](O)[C@@H](O)[C@@H](O)[C@H](O)CO`, the activity, negative = cell killing in test [1] (setting [3]) is -11.6%; in test [1] (setting [4]), 0.16%; in test [1] (setting [5]), 10.2%. Moreover, the Potency entry in test [2] is “inactive”.
The corresponding values for `CO/N=C(\C(=O)N[C@@H]1C(=O)N2C(C(=O)O)=C(CSC(=O)c3ccco3)CS[C@H]12)c1csc(N)n1` are -9.93%, -3.95%, -21.7% and “inactive”.
For the molecule `O=C1c2ccccc2C(=O)C1c1ccc(F)cc1`, the activity, negative = cell killing in test [1] (setting [3]) was -20.2%; in test [1] (setting [4]) it was -13.5%; in test [1] (setting [7]), -45.8%. The Potency entry in test [2] is “inactive”.
In the case of `CCCCCCCCCCCCCCCCCCOCC(COP(=O)([O-])OCC[N+](C)(C)C)OC` (configuration not stated), the activity, negative = cell killing was -24.7% in test [1] (setting [4]) and -1.43% in test [1] (setting [5]). Besides, the Potency in test [1] (tumour line A) is 35.5 µM (active). In addition, in test [2], the Potency entry is “inactive”.
As to `OC[C@H]1O[C@@H](O[C@H]2[C@H](O)[C@@H](O)[C@H](O)O[C@@H]2CO)[C@H](O)[C@@H](O)[C@@H]1O`, the activity, negative = cell killing in test [1] (setting [3]) was -9.2%; in test [1] (setting [4]), 6.26%; in test [1] (setting [5]), -13.5%. Besides, in test [2], the Potency result was “inactive”.
For the molecule `CCOC(=O)[C@H](CS)NCCN[C@@H](CS)C(=O)OCC`, the results for the activity, negative = cell killing in test [1] (setting [3]), in test [1] (setting [4]) and in test [1] (setting [5]) were -15.2%, -8.47% and -15.5%, respectively. The Potency result in test [2] was “inactive”.
The corresponding values for `O=S(=O)(O)CC(S)CS` (configuration not stated) are -24.2%, -0.499%, -22% and “inactive”.
Consider `OC[C@H]1OC([S-])[C@H](O)[C@@H](O)[C@@H]1O.[Au+]` (some centres not stated), for which the activity, negative = cell killing in test [1] (setting [3]) was -5.43%; in test [1] (setting [4]) it was -19.5%; in test [1] (setting [5]), -19.6%. Further, the Potency entry in test [2] was “inactive”.
With `O=C(O)COc1ccccc1/C=N/NC(=O)c1ccncc1`, the results for the activity, negative = cell killing in test [1] (setting [3]), in test [1] (setting [4]) and in test [1] (setting [5]) were -7.55%, 5.85% and -10.4%, respectively. The Potency result in test [2] is “inactive”.
On to `Cc1cc2nc3c(=O)[nH]c(=O)nc-3n(C[C@H](O)[C@H](O)[C@H](O)COP(=O)(O)OP(=O)(O)OC[C@H]3O[C@@H](n4cnc5c(N)ncnc54)[C@H](O)[C@@H]3O)c2cc1C`, for which the figures for the activity, negative = cell killing in test [1] (setting [3]), in test [1] (setting [4]) and in test [1] (setting [7]) were -13.1%, -9.51% and -9.49%, respectively. Besides, in test [2], the Potency result is “inactive”.
As to `CCCCCCCCCCCCCCCCCC(=O)OCC(C)O` (configuration not stated), the activity, negative = cell killing in test [1] (setting [3]) was -18.7%; in test [1] (setting [4]) it was -0.865%; in test [1] (setting [7]), -14.9%. Further, the Potency entry in test [2] is “inactive”.
Turning to `CCSc1ccc2c(c1)N(CCCN1CCN(C)CC1)c1ccccc1S2`, the activity, negative = cell killing in test [1] (setting [6]) is -10.8%; in test [1] (setting [8]), -0.856%. Also, the Potency in test [1] (tumour line A) is 6.31 µM (active). Also, the Potency entry in test [2] was “inactive”.
On to `O=[N+]([O-])O[C@@H]1CO[C@H]2[C@@H]1OC[C@@H]2O`, for which the activity, negative = cell killing in test [1] (setting [3]) was -16.9%; in test [1] (setting [4]), -5.25%; in test [1] (setting [7]), -36.5%. Further, the Potency entry in test [2] is “inactive”.
For the molecule `COc1ccc(/C=C/C(=O)O)cc1`, the activity, negative = cell killing in test [1] (setting [3]) is 6.24%; in test [1] (setting [4]) it was -5.33%; in test [1] (setting [5]) it was 9.31%. Besides, in test [2], the Potency entry is “inactive”.
Regarding `CCCCCCCCCCCCCCCC(=O)OC[C@@H](O)[C@H]1OC[C@H](O)[C@H]1O`, the activity, negative = cell killing in test [1] (setting [3]) is -4.52%; in test [1] (setting [4]), 10.4%; in test [1] (setting [5]) it was -6.66%. Further, the Potency entry in test [2] is “inactive”.
As to `S=C1SCN(Cc2ccccc2)CN1Cc1ccccc1`, the figures for the activity, negative = cell killing in test [1] (setting [4]) and in test [1] (setting [5]) were -15% and -9.54%, respectively. Also, the Potency in test [1] (tumour line A) is 11.2 µM (active). For the same molecule, the Potency entry in test [2] is “inactive”.
Regarding `CCCCC/C=C\CCC(=O)N[C@H]1[C@H](Oc2c3cc4cc2Oc2ccc(cc2Cl)[C@@H](O[C@@H]2O[C@H](CO)[C@@H](O)[C@H](O)[C@H]2NC(C)=O)[C@@H]2NC(=O)[C@H](NC(=O)[C@@H]4NC(=O)[C@H]4NC(=O)[C@@H](Cc5ccc(c(Cl)c5)O3)NC(=O)[C@H](N)c3ccc(O)c(c3)Oc3cc(O)cc4c3)c3ccc(O)c(c3)-c3c(O[C@H]4O[C@H](CO)[C@@H](O)[C@H](O)[C@@H]4O)cc(O)cc3[C@@H](C(=O)O)NC2=O)O[C@H](CO)[C@@H](O)[C@@H]1O`, the activity, negative = cell killing is -16.8% in test [1] (setting [6]); -7.38% in test [1] (setting [8]); -14.2% in test [1] (at 21.2 µM (top of the series), tumour line D). Further, the Potency result in test [2] is “inactive”.
On to `C[C@@H]1C[C@H]2[C@@H]3CCC4=CC(=O)C=C[C@]4(C)[C@@]3(F)[C@@H](O)C[C@]2(C)[C@@]1(O)C(=O)COC(=O)c1cccc(S(=O)(=O)O)c1`, for which the activity, negative = cell killing is -14.3% in test [1] (setting [3]), -16.1% in test [1] (setting [4]) and -5.39% in test [1] (setting [7]). In test [2], the Potency result is “inactive”.
As for `O=C(O)C1=C(CSc2nnnn2CS(=O)(=O)O)CS[C@@H]2[C@H](NC(=O)[C@H](O)c3ccccc3)C(=O)N12`, the results for the activity, negative = cell killing in test [1] (setting [3]), in test [1] (setting [4]) and in test [1] (setting [5]) were -15.2%, -23.3% and -17.1%, respectively. Further, the Potency entry in test [2] is “inactive”.
The matching figures for `NCC[C@H](O)C(=O)N[C@@H]1C[C@H](N)[C@@H](O[C@H]2O[C@H](CN)[C@@H](O)[C@H](O)[C@H]2O)[C@H](O)[C@H]1O[C@H]1O[C@H](CO)[C@@H](O)[C@H](N)[C@H]1O`: -16.5%, -17.9%, -4.11% and “inactive”.
In the case of `CO/N=C(\C(=O)N[C@@H]1C(=O)N2C(C(=O)[O-])=C(C[n+]3cccc4c3CCC4)CS[C@H]12)c1csc(N)n1`, the activity, negative = cell killing in test [1] (setting [3]) was -11.7%; in test [1] (setting [4]) it was -9.09%. For the same molecule, in test [1] (tumour line C), the Potency was 23.1 µM (active). In addition, in test [2], the Potency entry is “inactive”.
For the molecule `COc1ccc(/C=N/NC(=O)c2ccncc2)c(C(=O)O)c1OC`, the activity, negative = cell killing was -18.2% in test [1] (setting [3]), 8.03% in test [1] (setting [4]) and -30.2% in test [1] (setting [7]). In test [2], the Potency entry is “inactive”.
On to `C[C@H](NCCc1ccc(O)cc1)[C@H](O)c1ccc(O)cc1`, for which the activity, negative = cell killing was -2.5% in test [1] (setting [3]), -20.4% in test [1] (setting [4]) and -12.8% in test [1] (setting [5]). For the same molecule, the Potency entry in test [2] is “inactive”.
